Most compounds without a hit are left out; they make up all but 0.84% or so of the library.
NCOA1 inh = inhibitors of human steroid receptor coactivator 1 (SRC1); 360,000 compounds, 0.12% hits; Q15788; AID 588354; HEK293 GAL4-SRC1 luciferase reporter, luminescence; inhibition, % at 3.6 µM;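 active means inhibition above the campaign mean plus 3 SD, with each screening campaign given its own cutoff, cut at about 60% in these data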;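 further: 0% = DMSO treated cells and 100% = gossypol at 36 µM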
COUP-TFII inh = NR2F2 (human) inhibition, primary screen; AID 686940; P24468; 370,000 compounds, 0.7% hits; HEK293T NGFI-A luciferase reporter, luminescence; inhibition, % at 8.6 µM;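 active means inhibition above a per-plate cutoff, mean inhibition of test wells between control levels plus 3 SD, cut at about 38% in these data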;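 further: cells cotransfected with COUP-TFII expression vector driving the NGFI-A reporter; 0% = median of COUP-TF2 test wells and 100% = reporter-only cells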
LRH-1 inv ag = inverse agonists of human LRH-1 (NR5A2); HEK293T StAR-luciferase reporter, LRH-1 transfected, 24 h; 360,000 compounds, 0.13% hits; inhibition, % at 3.6 µM; O00482;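 active means inhibition above the mean inhibition of all tested compounds plus 3 SD, cut at about 73% in these data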;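 further: 0% = DMSO wells and 100% = reporter-only cells lacking LRH-1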
SRC3 inh = human NCOA3 inhibition; Q9Y6Q9; HEK293 GAL4-SRC3 luciferase reporter, luminescence; inhibition, % at 3.6 µM; 360,000 compounds, 0.17% hits;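 active means inhibition above a per-campaign cutoff, the mean of all compounds plus 3 SD, cut at about 60% in these data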;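 further: 0% = DMSO-treated cells and 100% = gossypol-treated cells at 36 µM; higher means less SRC3-driven luciferase light from the GAL4 reporter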
SRC2 inh = inhibits human steroid receptor coactivator 2; Q15596; inhibition, % at 9 µM; HEK293 GAL4-SRC2 luciferase reporter, luminescence; 370,000 compounds, 0.17% hits;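 active means inhibition above the mean inhibition of all tested compounds plus 3 SD, set per campaign, cut at about 52% in these data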;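 further: 0% = DMSO treated cells and 100% = cells given Gossypol at 36 µM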
Gal4-VP16 ctr = counter-screen for COUP-TFII antagonists: inhibitors of VP16 | HEK293 Gal4-VP16 luciferase reporter, luminescence | shares compounds with COUP-TFII inh | 2,500 compounds, 25% hits | inhibition, % at 8.5 µM; in the data active means inhibition above about 13%
NR2F2 inh conf = confirmation of human COUP-TFII (NR2F2) inhibitors; shares compounds with COUP-TFII inh; HEK293 NGFI-A luciferase reporter, luminescence; inhibition, % at 8.5 µM; 2,500 compounds, 45% hits; AID 687008;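 active means mean inhibition over three repeats above a set limit taken from the earlier primary screen, cut at about 38% in these data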;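 further: 100% = cells given the luciferase reporter alone without the COUP-TF2 vector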
* = called active by the depositor; · = no result given.

SMILES	NCOA1 inh	COUP-TFII inh	LRH-1 inv ag	SRC3 inh	SRC2 inh	Gal4-VP16 ctr	NR2F2 inh conf
CC1CCCCN1S(=O)(=O)c1cccc2cccnc12 (centres undefined)	6	11	-10	19	-2	·	·
CC(=O)c1cccc(NS(=O)(=O)c2ccc(-c3cnc(C4CC4)o3)cc2)c1	16	44*	37	28	15	3	47*
CCCCCCCCCCn1c2c(c(=N)c3c1CCC3)CCC2	70*	81*	96*	79*	27	21*	79*
O=C(N/N=C/c1ccccc1C(=O)O)c1ccc(COc2cccc3cccnc23)cc1	-1	7	13	-8	-10	·	·
C[C@@H]1CN(c2ccc(N3CCNC[C@H]3C)cc2C#N)CCN1Cc1ccccc1	·	12	·	·	33	·	·
COc1ccc(S(=O)(=O)N2CCCCC2)cc1NC(=O)CN(Cc1ccco1)Cc1ccco1	3	29	10	22	7	·	·
O=C(NCCc1ccco1)C(=O)NCC1CCCN1S(=O)(=O)c1ccccc1 (centres undefined)	9	-1	27	4	-4	·	·
Cc1cc(N2CCNC[C@@H]2C)ccc1N1CCN(Cc2ccccc2)[C@@H](C)C1	·	16	·	·	-11	·	·
COc1ccc(/C=C2/SC(=S)N(CCCC(=O)Nc3ccccc3C(=O)O)C2=O)cc1	36	52*	23	35	66*	43*	30
CCc1c(C)nc2ncnn2c1NCCc1ccc(OC)cc1	26	58*	48	9	13	9	52*
Cc1ccc(-c2c[n+]3c(n2-c2ccccc2)SCC3)cc1	22	65*	29	42	14	0	25
c1ccc(OCCNc2nc(NCC3CC3)nc3ccsc23)cc1	-50	26	5	9	21	·	·
O=S(=O)(c1ccc(F)cc1)N1CCCc2nc(-c3ccc(F)cc3)ccc21	·	-2	·	·	-13	·	·
Cn1nc(C(C)(C)C)cc1C(=O)N1CCCCC1c1cc(C(=O)NCc2ccc(F)cc2)no1 (centres undefined)	4	38*	17	-4	1	3	17
C=C1C(=O)[C@]23C[C@H]1CC[C@H]2[C@]1(C)CCC[C@@](C)(C(=O)OC)[C@H]1C[C@@H]3O	·	94*	·	·	84*	71*	60*
O=C(OCCC12CC3CC(CC(C3)C1)C2)c1ccc(NCc2cc(O)ccc2O)cc1	56	90*	52	74*	94*	78*	101*
Cc1[nH]nc2c1C(c1ccc(F)cc1)N(c1ccccc1)C2=O (centres undefined)	·	1	·	·	3	·	·
COc1ccc(CCN(C)C(=O)c2cccc(S(=O)(=O)N3CCN(c4ccc(F)cc4)CC3)c2)cc1OC	13	59*	29	18	2	12	45*
COc1cccc2c1C(=N)c1c(O)c3c(c(O)c1C2=O)CC(O)(C(C)=O)CC3OC1CC(N)C(O)C(C)O1 (centres undefined)	57	·	28	33	·	·	·
Cc1ccc(S(=O)(=O)NCc2ccncc2)c(C)c1C	22	68*	42	25	16	2	57*
CCOc1cccc(Cc2c[nH]c(=O)[nH]c2=O)c1	11	2	0	6	-12	·	·
O=S(=O)(c1ccc(F)c(Cl)c1)N1CCN(C/C=C/c2ccccc2)CC1	7	3	10	16	26	·	·
Cc1cc(C)c(C(=O)N(C)C2CCCN(Cc3ccccc3F)C2)o1 (centres undefined)	-27	12	-2	7	-18	·	·
CN1/C(=C/c2cccc[n+]2C)Sc2ccccc21	20	53*	35	28	-43	-5	48*
CC1CCCCN1CCCNC(=O)c1ccc2c(c1)NC(=O)CN2C (centres undefined)	-7	-2	27	-2	-18	·	·
SMILES	NCOA1 inh	COUP-TFII inh	LRH-1 inv ag	SRC3 inh	SRC2 inh	Gal4-VP16 ctr	NR2F2 inh conf
CCOCc1nc(N)nc(N)c1-c1cccc(Cl)c1	-13	57*	23	-12	-7	-11	-4
O=C1C=C(c2c(O)ccc3ccccc23)c2ccccc2C1=O	-10	58*	9	8	-35	21*	43*
Nc1ccc(C(=O)c2cccs2)cn1	-14	13	10	5	-9	·	·
C/C=C/C=C/C(=O)c1cc(C)c(OC(=O)CNC(=O)OC(C)(C)C)c(C)c1O	·	14	·	·	-6	·	·
COc1ccc(N=Nc2ccc(O)c3ncccc23)cc1	-30	11	-7	-43	4	·	·
CCCNC1=C(N(C(C)=O)c2cccc(F)c2)C(=O)c2ccccc2C1=O	28	57*	79*	40	58*	12	-2
COCCn1c(C)cc(C(=O)CSc2nnnn2C2CCCC2)c1C	43	59*	24	34	39	35*	68*
CC(=O)Oc1c(/C=C(\C#N)C(N)=O)[nH]c2ccccc12	-2	5	22	16	-48	·	·
CC(=O)c1c(C)[nH]c(C(=O)OCC(=O)Nc2ccc(Cl)cc2[N+](=O)[O-])c1C	20	63*	44	36	32	5	60*
CCc1ccc(/C=C2\SC(=S)N(CCCC(=O)Nc3ccccc3C(=O)O)C2=O)cc1	0	-6	8	1	22	·	·
O=C(NCc1ccncc1)C(=O)N/N=C/c1ccc(OCc2ccccc2)cc1	-16	4	11	-22	-20	·	·
CC(C)C(=O)N1CCN(c2ccc(NC(=O)COc3ccccc3[N+](=O)[O-])cc2)CC1	23	50*	2	49	25	-2	28
CNC(=O)c1ccc(NC(=O)C2CCN(c3ncnc4sc(C)c(C)c34)CC2)cc1	41	44*	19	36	20	-1	13
c1ccc(CN2CCC(CNc3ncnc4ccccc34)C2)cc1 (centres undefined)	17	41*	21	13	32	-1	15
CCOC(=O)c1csc(-n2nc(C)cc2C(F)(F)F)n1	-10	0	4	21	4	·	·
O=S(Cc1ccc(Br)cc1)Cc1nnc(SCc2ccc(Br)cc2)n1-c1ccccc1 (centres undefined)	11	44*	38	29	7	-4	28
COc1ccc(-c2csc(NC(=O)Cc3ccccc3F)n2)cc1OC	9	49*	6	0	-6	-14	2
O=c1c2ccccc2oc2ccc(C#CC3(O)CCCCC3)cc12	34	37	18	26	-16	·	·
CCCCOCCCNC(=O)C[C@H]1C[C@@]2(C(=O)OC)C(=C[C@H](C(C)(C)C)O[C@@H]2C)N(CCC2=CCCCC2)C1=O	·	6	·	·	-14	·	·
Cc1cc(CSc2ccccc2)ccc1NC(=O)c1ccc(CN2CCOCC2)cc1	32	63*	40	30	5	3	61*

High-throughput results (PubChem)
